Measured values from PubChem BioAssay (NCI).
About 83,000 compounds went through this panel and 20% of them were active in at least one assay; those are over-represented in the sample as a whole.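 Results are percent growth after 48 hours of single-concentration exposure. 100 means growth as in untreated cells, lower positive values show inhibition; negative values down to -100 show cell death.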 Unmarked numbers belong to inactive results. Calls of active or inactive are those of the source. How the source made its calls: active means growth percent below 10; inactive means the rest.

Tests used:
Test in all cases: NCI-60 one-dose screen, 48 h (100 = growth as untreated, 0 = no growth, -100 = all killed)
Conditions in all cases: 10 µM unless noted
BT-549 breast = system: BT-549 breast
MDA-MB-435 melanoma = system: MDA-MB-435 melanoma
SW-620 colon = system: SW-620 colon
MCF7 breast = system: MCF7 breast
HCT-116 colon = system: HCT-116 colon
HCC-2998 colon = system: HCC-2998 colon
KM12 colon = system: KM12 colon

SMILES	growth (BT-549 breast)	growth (MDA-MB-435 melanoma)	growth (SW-620 colon)	growth (MCF7 breast)	growth (HCT-116 colon)	growth (HCC-2998 colon)	growth (KM12 colon)
Cn1c2ccccc2c2c(OC(=O)c3ccccc3)c3c(nc21)-c1ccccc1C3	94%	104%	105%	72.7%	95.9%	106%	96.7%
COc1ccc(-c2cc(-c3nnc(SCC(=O)Nc4ccc(C(C)=O)cc4)o3)c3ccccc3n2)cc1	14.8%	11.5%	5.51% (active)	-15.7% (active)	-26.9% (active)	96.5%	39.2%
COc1cc(C(=O)N2CCN(c3ccccc3OC)CC2)c(NC(=O)c2cnccn2)cc1OCc1ccccc1	97.6%	95.1%	101%	109%	87.8%	87.3%	90.7%
CCN1CCN(c2ccc(NC(=O)Nc3nc4ccc(-c5ccccc5OC)cc4s3)cc2)CC1	31.6%	-85.5% (active)	-70% (active)	-70.8% (active)	-82.3% (active)	-88.1% (active)	-83.5% (active)
COc1cccc(NC(=O)Nc2ccc(Oc3ncnc4[nH]c(C)c(C)c34)cc2)c1	99.6%	100%	81.7%	40.9%	81.6%	103%	52.2%
CN1CC=C(c2cc(NC(=O)Nc3ccc(Oc4ccnc(NC(=O)C5CC5)c4)c(F)c3)cc(C(F)(F)F)c2)CC1	-11.2% (active)	-12.4% (active)	-0.0556% (active)	-17.1% (active)	-10.7% (active)	11.8%	-11.2% (active)
O=c1c2ccccc2n(CC(O)CN2CCCC2)c2c(Br)cccc12 (stereo unspecified)	92.2%	86.8%	94.9%	92.9%	90.4%		94%
COc1cc(C2=NN(c3ccccc3)C(c3cccc(Nc4ccnc5cc(C(F)(F)F)ccc45)c3)C2)cc(OC)c1OC (stereo unspecified)	114%	104%	94.8%	80.6%	89.7%	90%	88.1%
COc1ccc2cc(/C=C3\N=C(c4cc(OC)c(OC)c(OC)c4)OC3=O)c(OC)nc2c1	104%	106%	100%	99.8%	97.9%	102%	98.9%
O=C(CCCC(=O)Nc1ccc(-n2nnc3cc(Cl)c(Cl)cc32)cc1)Nc1ccc(-n2nnc3cc(Cl)c(Cl)cc32)cc1	51.2%	51.2%	49.6%	22.6%		93.7%	
O=C(Nc1ccc(N=Cc2ccccc2O)cc1)NC1C=c2ccccc2=CC1 (stereo unspecified)	86.6%	104%	105%	92.6%		100%	103%
CCc1n(Cc2ccc3ccccc3c2)c2ccccc2[n+]1Cc1ccc2ccccc2c1	58.7%	46.7%	77.1%	49.6%	51.5%	58%	39.6%
COC1=CC=CC2(OC)C3(O)CCCc4cccc(c43)N3C(=O)COC132 (stereo unspecified)	103%	103%	103%	96.3%	89.7%	103%	105%
CC(C)(C)c1ccc2oc(=O)n(SC(Cl)(Cl)Cl)c2c1	98.2%	107%	76.5%	86.4%	103%	96.5%	95.2%
COC(=O)/C=C/c1cc(OC)c2c(c1)[C@@H](C(=O)OC)[C@H](c1ccc(OC)c(OC)c1)O2	36.7%	-42.3% (active)	30.4%	19.6%	15.9%	59.5%	27.6%
O=[N+]([O-])c1cccc(CN(Cc2cccc([N+](=O)[O-])c2O)c2ccccc2)c1O	88.9%	91.4%	56.9%	84.8%		67.1%	88.5%
CCCCn1c2cc(OCc3cn(-c4ccc(Cl)cc4)nn3)ccc2c2ccnc(C)c21	61.7%	60.2%	34.2%	25.8%	8.91% (active)	43.8%	41.9%
CC(C)Cc1cc(CNC(=O)C2[C@H]3CN(C(=O)c4ccccc4)C[C@@H]23)nn1-c1ccccc1 (stereo partly specified)	96.1%	108%	102%	94.4%	92%	101%	101%
C=C(C)[C@@H]1CC[C@]2(C(=O)OCCOCCOCC[P+](c3ccccc3)(c3ccccc3)c3ccccc3)CC[C@]3(C)[C@H](CC[C@@H]4[C@@]5(C)CC[C@H](C)C(C)(C)[C@@H]5CC[C@]43C)[C@@H]12	-93% (active)	-93.7% (active)	-83.5% (active)	-77% (active)		-85.5% (active)	-81.3% (active)
CCOC(=O)c1c(C)nc2c(c1N)/C(=C/c1cccs1)C(=O)N2c1ccc(OC)cc1	45.9%	59.9%	67.6%	25%	20.9%	80.7%	70.2%
C=C(C)[C@@H]1CC[C@]2(C(=O)N3CCN(C)CC3)CC[C@]3(C)[C@H](CC[C@@H]4[C@@]5(C)C/C(=C/c6ccco6)C(=O)C(C)(C)[C@@H]5CC[C@]43C)[C@@H]12	79.5%	72.8%	74%	36.1%	46.9%	92.3%	72.5%
C#C[C@@]1(O)[C@@H](CO)O[C@@H](n2cc(I)c3c(N)ncnc32)[C@@H]1O	-13.2% (active)	14.6%	0.663% (active)	1.73% (active)	0.762% (active)	-35.3% (active)	9.88% (active)
COC(=O)/C=C1\SC(=Nc2ccc(C(F)(F)F)cc2)N(CCc2c[nH]c3ccccc23)C1=O	-21.8% (active)	-85.1% (active)	-76.1% (active)	-7.91% (active)		-90.6% (active)	-62.8% (active)
S=C(Nc1ccccc1)c1ccccn1	90.5%	103%	89.6%	77.5%		98.7%	99.8%
CC(=O)O[C@@H]1C[C@]2(C)[C@H]3[C@H](O)C[C@@H]4C5=CC(C)(C)CC[C@]5(C)CC[C@@]4(C)[C@]3(C)CC[C@H]2C(C)(C)[C@H]1O	102%	99.8%	98.7%			107%	105%
O=C(CCc1nnco1)c1nc2ccc([N+](=O)[O-])cc2[nH]1	106%	106%	106%			93.4%	102%

SMILES	growth (BT-549 breast)	growth (MDA-MB-435 melanoma)	growth (SW-620 colon)	growth (MCF7 breast)	growth (HCT-116 colon)	growth (HCC-2998 colon)	growth (KM12 colon)
CC1CCCN(CCCCCOc2ccc3oc4ccccc4c(=O)c3c2)C1 (stereo unspecified)	74.3%	46%	70.1%	63.1%		85.3%	64.3%
COc1ccc(-c2cc(-c3nnc(SCC(=O)Nc4ccc(/C(C)=N\O)cc4)n3-c3ccccc3)c3cc(OC)ccc3n2)cc1	63.7%	79.2%	82.1%			100%	61.1%
O=Cc1[nH]c(Sc2ccccc2)c2ccccc12	53.4%	81.7%	81.1%	72.2%		109%	81.2%
CCCS(=O)(=O)Nc1ccc(F)c(C(=O)c2c[nH]c3ncc(-c4ccc(OCCCC5CCCCN5)nc4)cc23)c1F (stereo unspecified)	57.5%	25.9%		69.4%	70%	108%	
Cc1ccccc1NC(=O)c1sc2nc(C)c(C(C)O)cc2c1N (stereo unspecified)	57.8%	1.71% (active)	36.8%	21%		67.9%	27.7%
COc1ccc2nc(-c3ccc(OC)c(OC)c3)cc(-c3nnc(SCC(=O)Nc4ccc(/C(C)=N\O)cc4)n3-c3ccccc3)c2c1	56.4%	84.9%	89.6%			101%	75.9%
C=C1C(=O)O[C@H]2[C@H]1CCC(/C=N/c1ncc(Br)cc1N)=C\CC[C@@]1(C)O[C@@H]21	1.35% (active)	22.6%	-62.7% (active)	-3.68% (active)		62.2%	53.9%
c1ccc(-c2n(Cc3ccc4ccccc4n3)cc[n+]2Cc2ccc3ccccc3n2)cc1	28%	15.4%	37.5%			26.6%	15.8%
Nc1c(C(=O)c2ccccc2)sc2nc(-c3cc4ccccc4o3)cc(-c3ccc(Cl)cc3)c12	97.9%	108%	118%	92%		108%	93.4%
COc1ccc2c(c1)C1(C(=O)N2)C(C#N)=C(c2ccccc2)Nc2c1c(-c1ccccc1)nn2-c1ccccc1 (stereo unspecified)	84.5%	55.3%	8.54% (active)	18.1%		58.1%	39.7%
O=c1[nH]c2ccccc2cc1-c1nc2ccncc2[nH]1	91.3%	82.8%	88.4%	57.2%		93.3%	22.8%
Nc1c(C(=O)Nc2ccccn2)sc2nc3c(cc12)C(=O)CCC3	53.5%	-42.9% (active)	23.7%	22%		49.3%	16.3%
Cc1ccc(C(=O)/C(=C/c2ccc([N+](=O)[O-])cc2)S(=O)Cc2ccccc2)cc1 (stereo unspecified)	45.8%	19.7%	2.41% (active)	1.83% (active)		74.8%	23.1%
Cc1nc2sc(C(=O)Nc3ccccc3Cl)c(N)c2cc1C(C)O (stereo unspecified)	78.8%	5.06% (active)		48.6%	67.8%	84.5%	
COc1cccc(C(=O)OCCn2nc3c4c(cccc42)C(=O)c2ccccc2-3)c1O	52.8%	6.92% (active)	20.9%	18.4%		80.3%	29%
Cc1ccc(C(=O)O)o1	97.9%	108%	107%	105%		102%	96.9%
O=C1CC23OC4ON=C(Br)C4C2C(O)c2ccccc2N13 (stereo unspecified)	105%	111%	101%	88.5%		103%	100%
CO[C@@]12C=C[C@@]34CCC(=O)N3c3ccccc3[C@@H](O1)C4C2	105%	104%	101%	97.9%		106%	105%
O=CN1N=C(c2ccc(F)cc2)CC1c1cccc(Nc2ccnc3cc(C(F)(F)F)ccc23)c1 (stereo unspecified)	44.3%	58.2%	79.1%	25.3%		76.3%	55.9%
CC(=O)OCC1SC(OC(C)=O)C(NC(=O)/C=C/CCl)C(OC(C)=O)C1OC(C)=O (stereo unspecified)	105%	101%	107%	85.8%		104%	102%
C[C@@H]1C(=O)[C@@H]2C[C@@H](O)[C@@H](O)C[C@]2(C)[C@H]2CC[C@@]3(C)C(=C12)CC[C@@H]3[C@@](C)(O)[C@H](O)CCC(C)(C)O	102%	108%	106%	104%		97.3%	114%
CN1CCN(S(=O)(=O)O[C@@H]2C(=O)N(c3cc4c5ccccc5ccc4c4ccccc34)[C@H]2c2ccc(F)cn2)CC1	95.8%	98.1%	98.2%	87.4%		90.4%	91.1%
O=C1NCc2ccc3c(-c4cccc(Cl)c4)c[nH]c3c21	58.5%	-26.2% (active)	20.7%	17.5%		25.3%	19.1%
C=C1C(=O)O[C@H]2[C@H]1CC/C(C=Nc1c(N)cc(C(F)(F)F)cc1Br)=C\CC[C@@]1(C)O[C@@H]21	-22.6% (active)	4.47% (active)	-63.1% (active)	-2.09% (active)		34.2%	30%
N#CC1C(c2ccc(Cl)cc2)=Nc2c(c(-c3ccccc3)nn2-c2ccccc2)C12C(=O)Nc1ccc(Cl)cc12 (stereo unspecified)	50%	34.5%	42.1%	28.4%		55.2%	26.1%
CCOC(=O)C1=C(C)n2nc(CC#N)c(C#N)c2NC1c1ccc(Cl)cc1 (stereo unspecified)	92%	100%	97.5%	90.2%		99.9%	85.4%
